Test results as given in paper PMC5540273 (PLoS ONE, 2017).

Tests used:
Conditions in all cases: concentration: 1 μM,replicates: in singlicate; n = 1
[1] = tested on: AAK1
[2] = tested on: ABL1-nonphosphorylated
[3] = tested on: ABL1-phosphorylated
[4] = tested on: ABL2
[5] = tested on: ACVR1B
[6] = tested on: ACVR1
[7] = tested on: ACVR2A
[8] = tested on: ACVR2B
[9] = tested on: ACVRL1
[10] = tested on: T1, ADCK3
T1 construct: gene CABC1

[11] = tested on: ADCK4
[12] = tested on: AKT1
[13] = tested on: AKT2
[14] = tested on: AKT3
[15] = tested on: ALK
[16] = tested on: T2, AMPK-alpha1
T2 construct: gene PRKAA1

[17] = tested on: T3, AMPK-alpha2
T3 construct: gene PRKAA2

[18] = tested on: ANKK1
[19] = tested on: T4, ARK5
T4 construct: gene NUAK1

[20] = tested on: T5, ASK1
T5 construct: gene MAP3K5
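Note: KINOMEscan kinase panel screen.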

SMILES	%Inh [1]	%Inh [2]	%Inh [3]	%Inh [4]	%Inh [5]	%Inh [6]	%Inh [7]	%Inh [8]	%Inh [9]	%Inh [10]	%Inh [11]	%Inh [12]	%Inh [13]	%Inh [14]	%Inh [15]	%Inh [16]	%Inh [17]	%Inh [18]	%Inh [19]	%Inh [20]
COc1cccc(CNC(=O)NC2CCN(c3ccnc(Nc4cc(OC)c(OC)c(OC)c4)n3)C2)c1 (stereo not shown) [GSK1379765]	54%	0%	0%	20%	0%	0%	0%	14%	0%	24%	92.3%	0%	17%	0%	72%	0%	2%	42%	45%	7%
CC(C)c1nc(-c2cccc(NS(=O)(=O)c3ccccc3)c2)c(-c2ccnc(Nc3ccc4c(c3)CN(C)CC4)n2)s1 [GSK1649598]	25%	99.8%	97.3%	98.7%	93.5%	99%	24%	94.5%	80%	100%	97.4%	0%	4%	0%	0%	82%	94.5%	42%	6%	0%
Cc1n[nH]c2cc(Nc3ccnc(Nc4cccc(CN5CCOCC5)c4)n3)ccc12 [GW682569]	71%	22%	26%	23%	36%	85%	0%	39%	17%	19%	97.1%	0%	0%	0%	16%	0%	0%	17%	0%	0%
CCn1c(-c2nonc2N)nc2cncc(CNC3CCNCC3)c21.Cl [SB-747651]	39%	5%	5%	13%	0%	8%	0%	0%	0%	1%	11%	72%	51%	66%	63%	6%	0%	22%	9%	9%
COc1cc2c(Nc3ccc(NC(=O)c4ccccc4)cc3)ncnc2cc1OCCCN1CCOCC1 [GSK301329]	0%	16%	0%	20%	0%	0%	0%	0%	0%	10%	0%	0%	0%	0%	9%	0%	0%	17%	28%	0%
OCCn1cc(-c2cnc3nnn(Cc4ccc5ncccc5c4)c3n2)cn1	0%	32%	0%	0%	51%	0%	0%	0%	0%	0%	0%	0%	0%	45%	0%	3%	0%	0%	0%	19%
CSc1nccc(-c2c(-c3ccc(F)cc3)ncn2CCCN2CCOCC2)n1.Cl [SB-217146]	0%	35%	31%	0%	0%	0%	0%	0%	0%	0%	25%	14%	0%	0%	0%	0%	0%	1%	0%	0%
CC(C)S(=O)(=O)N1CCN(Cc2ccc3c(c2)nc(NC(=O)c2ccsc2)n3C[C@H](O)c2ccccc2)CC1 [GW635815]	38%	0%	2%	22%	15%	0%	0%	0%	0%	0%	27%	0%	16%	0%	68%	0%	2%	19%	60%	17%
